Measured values taken from PubChem BioAssay AID463173 (ICCB-Longwood Screening Facility, Harvard Medical School, 2010).
About 4,300 (8.3%) of roughly 52,000 compounds were called active. Rule as the data show it: active = survival mostly below about 52% (no sharp cut-off); inactive = mostly above about 56%. Only a selection was taken, and actives are over-represented in it overall.

Test system: DeltatarO mutant
Test: growth inhibition of S. aureus wild type versus tarO mutant, primary screen, teichoic acid synthesis inhibitors, RN4220, OD600 (AID 463173)
Settings: OD600, 18 h, stronger effect = lower value, screened at 18.75 µg/mL (by protocol)

| SMILES | survival |
| --- | --- |
| COc1ccc(C(=O)NNc2ncnc3c2cnn3-c2ccc(C)cc2C)cc1 | 0% (active) |
| O=C1C2=C(Nc3ccccc3SC2c2ccccc2C(F)(F)F)c2ccccc21 (centres undefined) | 24% (active) |
| COc1ccc(O)c(-c2cn[nH]c2-c2cccs2)c1 | 89% (inactive) |
| COc1ccc(C2C=C(c3ccccc3)Nc3nc(NC(=O)/C=C/c4ccccc4Cl)nn32)cc1 (centres undefined) | 96% (inactive) |
| O=C(CCCn1c(=O)c2cccn2c2cccnc21)NCc1ccccc1Br | 130% (inactive) |
| CCOc1ccc(CCNCc2c(C(=O)O)c(C)n(Cc3ccccc3F)c2C)cc1 | 82% (inactive) |
| O=C(O)c1cccc(Nc2ncnc3ccc(Br)cc23)c1 | 119% (inactive) |
| COc1ccc(OCC(=O)N2CCN(C(=O)c3cccc(OC)c3)CC2)cc1 | 72% (inactive) |
| COc1cccc(C(=O)N2CC(C)OC(C)C2)c1 (centres undefined) | 65% (inactive) |
| CCOC(=O)c1c(NC(=O)c2cc3ccccc3c(=O)o2)sc2c1CCCC2 | 45% (active) |
| Cc1nc2nc(SCC(=O)Nc3ccccc3Cl)nn2c(C)c1Cc1ccccc1 | 20% (active) |
| Cc1cccc(NC2=NCC(=O)N2Cc2ccccc2)c1 | 89% (inactive) |
| O=S(=O)(Nc1cccc(-c2ccc(N3CCOCC3)nn2)c1)c1ccc(F)cc1F | 62% (inactive) |
| CCCS(=O)(=O)c1c(Nc2ccccc2C)sc(C(=O)c2ccccc2)c1N | 28% (active) |
| Cc1ccc(NC(=O)Cn2nc(Cc3ccncc3)c3ccccc3c2=O)c(Cl)c1 | 66% (inactive) |
| Cc1ccc(C(=O)Nc2ccc(-c3nc4ccccc4s3)c(O)c2)c(C)c1 | 84% (inactive) |
| COc1ccc(-c2csc(-c3c(N)c(C(=O)c4ccccc4)n4ccccc34)n2)cc1OC | 43% (active) |
| Cc1ccc(N2CCN(c3nc4ccc(C(=O)c5ccccc5)cc4n4cnnc34)CC2)c(C)c1 | 82% (inactive) |
| Cc1cc(Nc2ccc(Br)cc2)nc(C)n1 | 51% (inactive) |
| COC(=O)c1ccc(Cn2nnc3c(=O)[nH]c(C4CCCN(S(=O)(=O)c5ccccc5Cl)C4)nc32)cc1 (centres undefined) | 68% (inactive) |
| CCOc1ccccc1CNC(=O)CN1C(=O)C2CCCCN2c2ccc(C(=O)N(C)C)cc21 (centres undefined) | 120% (inactive) |
| Cc1ccc(C)c(Cn2c3ccccc3c3cnn(CC(=O)NCC(C)c4ccccc4)c(=O)c32)c1 (centres undefined) | 72% (inactive) |
| CCCSc1nc(=O)c2c(n1C)NC(=O)CC2c1cccc(F)c1F (centres undefined) | 54% (active) |

| SMILES | survival |
| --- | --- |
| CCCC(=O)N(c1ccc2oc3c(c2c1)CCCC3)S(=O)(=O)c1ccc(CC)cc1 | 39% (active) |
| O=C(CCC(=O)N1CC2CCCN2c2ccccc21)NCc1ccc(F)cc1 (centres undefined) | 0% (active) |
| COc1ccc(C2Nc3ccccc3-c3nnc(SC)nc3O2)cc1C (centres undefined) | 67% (inactive) |
| COc1ccc(S(=O)(=O)c2cnc3cc(OC)c(OC)cc3c2N2CCCC(C)C2)cc1 (centres undefined) | 116% (inactive) |
| CCc1ccc(N2C(=O)C3C(C(=O)OC)=NN(C(C)=O)C3C2=O)cc1 (centres undefined) | 75% (inactive) |
| NC(=O)c1cc(S(=O)(=O)NCC2CCC(C(=O)Nc3ccc(Cl)cc3)CC2)cs1 (centres undefined) | 66% (inactive) |
| Cc1ccc(C(=O)N(Cc2ccc(N(C)C)cc2)CC2CCCO2)cc1 (centres undefined) | 50% (inactive) |
| Cc1ccc2c(c1)c(=O)c1ccccc1n2CCCC(=O)Nc1ccc(C)c(F)c1 | 105% (inactive) |
| Cc1cc(OC(C)C(=O)N2CCC(c3nc4ccccc4o3)CC2)ccc1Cl (centres undefined) | 57% (inactive) |
| O=C(CCOc1ccccc1)N(Cc1cccnc1)c1nc2c(F)cc(F)cc2s1 | 97% (inactive) |
| COc1ccc(Nc2nc(-c3ccccc3F)nc3ccccc23)cc1OC | 99% (inactive) |
| O=C(Nc1nnc(S(=O)(=O)N2CCCCCC2)s1)c1ccc(Cl)cc1 | 62% (inactive) |
| COc1cc2c(-c3ccccc3O)nc3c(c(C)nn3-c3ccccc3)c2cc1OC | 68% (inactive) |
| COc1ccc(C(=O)OCc2cc(=O)n3nc(-c4cccs4)sc3n2)cc1 | 60% (inactive) |
| NC(Cc1c[nH]c2ccccc12)C(=O)NCc1ccccc1 (centres undefined) | 92% (inactive) |
| COc1ccc(-c2c3c(=O)n(C)c(=O)n(C)c3c3n2-c2ccccc2NC3c2ccccc2OC)cc1 (centres undefined) | 74% (inactive) |
| CCC(Sc1ncnc2sc3c(c12)CCCC3)C(=O)OC(C)C (centres undefined) | -7% (active) |
| CC(C)Oc1ccc(CNC(=O)Cc2ccc(NC(=O)N3CCSc4ncccc43)cc2)cc1 | 102% (inactive) |
| CCCn1c(CCC(=O)Nc2ccc(OCC)cc2)nc2cccnc21 | 93% (inactive) |
| Cc1nc2c(-c3ccccc3)c(C)nn2c(C)c1CCC(=O)NCc1cccc(Cl)c1 | 109% (inactive) |
| COc1ccc(N(C)C(=O)c2cn(C)c(=O)c3cc(OC)c(OC)cc23)cc1 | 177% (inactive) |
| COc1ccc(C2(CNC(=O)C(=O)Nc3cccc(C(F)(F)F)c3)CCCC2)cc1OC | 102% (inactive) |
| COc1ccc(C)c2sc(NC(=O)c3ccc(S(=O)(=O)N4CCCCC4)cc3)nc12 | 92% (inactive) |

| SMILES | survival |
| --- | --- |
| COc1cccc(Nc2sc(C(=O)c3ccc(F)cc3)c(N)c2C(=O)NCc2ccc(C)cc2)c1 | 91% (inactive) |
| COc1ccc(C2C(C(=O)Nc3cccnc3)=C(C)Nc3nc(-c4ccc(OC)c(OC)c4)nn32)cc1 (centres undefined) | 150% (inactive) |
| Cc1ccc(-c2nnc(SCC(=O)N3CCCc4ccccc43)o2)cc1 | 63% (inactive) |
| COc1cccc(C(=O)c2cn(CC(=O)Nc3ccc4c(c3)OCCO4)c3nc(C)ccc3c2=O)c1 | 68% (inactive) |
| Cc1ccc(NC(=O)Cn2cc(C(=O)C3CC3)c3ccccc32)c(C)c1 | 90% (inactive) |
| Cc1ccc(NC(=O)C2CCCN(S(=O)(=O)c3ccc4c(c3)oc(=O)n4C)C2)cc1Cl (centres undefined) | 76% (inactive) |
| COc1ccc(N(C)C(C)=O)cc1 | 91% (inactive) |
| CCOc1cccc(C2c3c(oc4cc(C)c(C)cc4c3=O)C(=O)N2c2nc(C)c(C)s2)c1 (centres undefined) | 74% (active) |
| CCNc1ccc(-c2nc(-c3ccco3)no2)cc1[N+](=O)[O-] | 51% (inactive) |
| CCCN(C(=O)c1cc2c(Cl)nc3ccccc3c2s1)c1cccc(C)c1 | 31% (active) |
| Cc1ccc2nc(N3CCN(c4ccccc4F)CC3)c3nnnn3c2c1 | 87% (inactive) |
| COc1ccc(OC)c(NC(=O)C2=C(C)C(=O)OC23CCCCCC3)c1 | 131% (inactive) |
| CCc1ccc(CNC(=O)C2COc3ccccc3C2)cc1 (centres undefined) | 81% (inactive) |
| CCc1ccc(CNC(=O)c2c(C)oc3ncnc(N4CCOCC4)c23)cc1 | 128% (inactive) |
| COC(=O)c1c(C)sc(-c2c(-c3ccc(OC)c(F)c3)[nH]c3c2c(=O)n(C)c(=O)n3C)c1O | 120% (inactive) |
| COc1ccccc1Cc1nc2ccccc2nc1SCC(=O)NCc1ccccc1Cl | 135% (inactive) |
| COC(=O)c1ccc(OCC2c3cc(OC)c(OC)cc3CCN2C(=O)c2ccc(F)cc2)cc1 (centres undefined) | 76% (inactive) |
| CSc1ncc(C(=O)Nc2ccc(F)cc2F)c(-c2ccccc2)n1 | 71% (inactive) |
| COc1ccc(S(=O)(=O)Nc2cc(-c3cn4ccccc4n3)ccc2C)cc1 | 102% (inactive) |
| O=C(Nc1cccc(C(=O)OCc2cc(=O)n3nc(C4CC4)sc3n2)c1)c1ccccc1 | 6% (active) |
| CCOC(=O)C1CCN(C(=O)CSc2c3c(nc4ccc(Cl)cc24)CCCC3)CC1 | 39% (active) |
| COc1ccccc1-n1c(=O)c2c3c(sc2n(Cc2ccccc2F)c1=O)CN(C(C)=O)CC3 | 120% (inactive) |
| Cc1ccc(CCNC(=O)C(C)n2nc(C)c3c(C)n(-c4ccc(C)cc4)nc3c2=O)cc1 (centres undefined) | 86% (inactive) |

| SMILES | survival |
| --- | --- |
| COc1cccc(C(=O)NC2CC(=O)N(c3ccc4c(c3)OCCO4)C2)c1OC (centres undefined) | 107% (inactive) |
| CCOC(=O)N1CCC(NC(=O)c2cnn(-c3cccc(Cl)c3C)c2C2CCN(C(=O)OC(C)(C)C)CC2)CC1 | 20% (active) |
| O=C(NCc1ccccc1)C1CCN(S(=O)(=O)Cc2ccccc2)CC1 | 98% (inactive) |
| Cc1ccc(S(=O)(=O)c2cn(CC(=O)Nc3ccc4c(c3)OCO4)c3ccc(F)cc3c2=O)cc1 | 69% (inactive) |
| CCC(=O)/C=C1/Sc2ccc(C)cc2N1CC | 97% (inactive) |
| COc1ccc2c(c1)CC(C(=O)NCCN1CCN(c3cccc(C)c3C)CC1)CO2 (centres undefined) | 76% (inactive) |
| Cc1ccc(-c2cc(NC(=O)COc3ccc(Cl)c(C)c3)on2)cc1 | 86% (inactive) |
| O=C1Nc2ccccc2N(O)N1c1ccccc1Cl | 90% (inactive) |
| Cc1cccc(NC(=O)CSc2nc3c(sc4ccccc43)c(=O)n2CCCC(=O)NC2CCCC2)c1 | 87% (inactive) |
| Cc1ccc(-n2ncc3c(NCC(C)C)ncnc32)c(C)c1 | 37% (active) |
| Nc1ncc(S(=O)(=O)NCc2ccccc2)cn1 | 70% (inactive) |
| Cc1cc(N2CCCCC2)nc2ccc(NC(=O)CCC(=O)N3CCN(c4ccccc4)CC3)cc12 | 62% (inactive) |
| CCS(=O)(=O)N1CCN(S(=O)(=O)c2ccc(Cl)cc2)CC1 | 88% (inactive) |
| O=C(NCC1CCCO1)C1CC(c2ccccc2O)=NO1 (centres undefined) | 91% (inactive) |
| CC(=O)c1ccc(NC(=O)c2nc(-c3ccc(C)cc3)n3c2CCCCC3)cc1 | 58% (inactive) |
| Cc1ccc(C)c(Cn2c(C3CC(=O)N(c4ccccc4C)C3)nc3ccccc32)c1 (centres undefined) | 80% (inactive) |
| CCOC(=O)c1c(C)[nH]c(C)c1S(=O)(=O)NCC(=O)Nc1ccc(C)cc1C | 72% (inactive) |
| Cc1ccc(C)c(N2CCN(S(=O)(=O)c3ccc4[nH]c5c(c4c3)CCCC5)CC2)c1 | -2% (active) |
| COc1ccc(Cn2c(C(=O)O)c(CNC3CCC(C)CC3)c3ccc(C)cc32)cc1 (centres undefined) | 115% (inactive) |
| Cc1ccc(OC(=O)CSc2nnc(-c3ccco3)n2-c2ccccc2)cc1 | 52% (inactive) |
